Among all 5,500 compounds or so, about 2,000 (36%) were called active. About 18% were inconclusive and are not listed. No stated cut-off is given here; in the data, active means normalized growth mostly below about 0.91 (no sharp cut-off); inconclusive means no clear call, values can overlap the other calls; inactive means mostly above about 0.92. The list shows a part of the results.
Test: chemical genetic growth profiling, strain panel (AID 1159580);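 further: tested at 20 µM; growth read once vehicle control cultures reached saturation at 30 °C; 1 = growth at the plate median or of vehicle wells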
Details: growth OD

Measured: normalized growth

CC(=O)CSc1nsc(SCC(C)=O)c1C#N
inactive: S. cerevisiae deletion strains, locus YAL013W, strain DEP1, stronger effect = lower value 1.01 | S. cerevisiae deletion strains, locus YBR229C, strain ROT2, stronger effect = lower value 1 | S. cerevisiae deletion strains, locus YCL061C, strain MRC1, stronger effect = lower value 1.01 | S. cerevisiae deletion strains, locus YDL101C, strain DUN1, stronger effect = lower value 0.974 | S. cerevisiae deletion strains, locus YDL134C, strain PPH21, stronger effect = lower value 1.01 | S. cerevisiae deletion strains, locus YDR150W, strain NUM1, stronger effect = lower value 0.99 | S. cerevisiae deletion strains, locus YEL061C, strain CIN8, stronger effect = lower value 1.02 | S. cerevisiae deletion strains, locus YGR078C, strain PAC10, stronger effect = lower value 0.997 | S. cerevisiae deletion strains, locus YHR030C, strain SLT2, stronger effect = lower value 0.992 | S. cerevisiae deletion strains, locus YHR087W, strain rtc3, stronger effect = lower value 0.971 | S. cerevisiae deletion strains, locus YJR043C, strain POL32, stronger effect = lower value 1 | S. cerevisiae deletion strains, locus YJR075W, strain HOC1, stronger effect = lower value 0.995 | S. cerevisiae deletion strains, locus YKL190W, strain CNB1, stronger effect = lower value 1.01 | S. cerevisiae deletion strains, locus YLR039C, strain RIC1, stronger effect = lower value 1.01 | S. cerevisiae deletion strains, locus YLR058C, strain SHM2 (second series), stronger effect = lower value 0.992 | S. cerevisiae deletion strains, locus YLR085C, strain ARP6, stronger effect = lower value 1 | S. cerevisiae deletion strains, locus YLR262C, strain YPT6, stronger effect = lower value 0.962 | S. cerevisiae deletion strains, locus YML094W, strain GIM5, stronger effect = lower value 1.01 | S. cerevisiae deletion strains, locus YMR219W, strain ESC1, stronger effect = lower value 0.989 | S. cerevisiae deletion strains, locus YMR263W, strain SAP30, stronger effect = lower value 0.996 | S. cerevisiae deletion strains, locus YNL128W, strain TEP1, stronger effect = lower value 1.01 | S. cerevisiae deletion strains, locus YNL153C, strain GIM3, stronger effect = lower value 0.979 | S. cerevisiae deletion strains, locus YNL298W, strain CLA4 (second series), stronger effect = lower value 0.988 | S. cerevisiae deletion strains, locus YNL322C, strain KRE1, stronger effect = lower value 1.01 | S. cerevisiae deletion strains, locus YNR030W, strain Alg12, stronger effect = lower value 0.986 | S. cerevisiae deletion strains, locus YOL006C, strain TOP1, stronger effect = lower value 0.87 | S. cerevisiae deletion strains, locus YPL055C, strain LGE1, stronger effect = lower value 0.903 | S. cerevisiae deletion strains, locus YPL241C, strain CIN2, stronger effect = lower value 0.992 | S. cerevisiae deletion strains, locus YPR135W, strain CTF4, stronger effect = lower value 0.918 | S. cerevisiae strains, strain wild type, stronger effect = lower value 1
